Statin myotox sup: suppression of simvastatin myotoxicity; C2C12 myotubes + simvastatin, ATP luminescence, 48 h; scaled: DMSO 0, geranylgeraniol control 100; rescue of ATP level, % at 7.49 µM; actives 0.78% (n = 330,000); AID 602340;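 active means mean ATP rescue above about 67%, or every replicate alone reaching that limit, limit read from the data, passing the limit was not always enough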;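 further: myotubes were challenged with 10 µM simvastatin during compound exposure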
EWS-Fli block: inhibitors of EWS/Fli oncoprotein transcriptional activity; inhibition, % at 12.6 µM; A673 NR0B1-luciferase reporter, viability-normalised; actives 0.67% (n = 350,000);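 active means mean inhibition of at least 50% after viability correction, with every replicate also passing that limit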;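 further: firefly luciferase signal divided by Alamar Blue viability fluorescence both relative to DMSO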
HIV Env fusion: blocks HIV Env-driven cell-cell fusion; inhibition, % at 12.3 µM; HeLa-JRFL Env/CEM21 cell fusion, luciferase; actives 1.1% (n = 360,000);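 active means mean replicate inhibition score of at least 50 and every replicate individually at or above 50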
PAX8 inh HTS: lowers PAX8-driven luciferase in RMG-I cells | RMG-I TPO-luciferase reporter, SteadyGlo, 24 h | inhibition, % at 12.6 µM | actives 1.2% (n = 360,000) | AID 652154;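 active means mean replicate inhibition at least 60% with every replicate also reaching 60%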;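 further: luciferase light reporting Pax8 driven TPO promoter activity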
INS-1E GSIS act: GLuc luminescence reporter in INS-1E cells, primary screen for activators of glucose-dependent secretion of insulin; AID 743287; INS-1E GLuc reporter insulin secretion, 2-3 h; activation, % at 16.6 µM; actives 0.61% (n = 370,000);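 active means lowest replicate activation of at least 40%, so every replicate reaches that level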
miR-122 sensor: miR-122 inhibition in Huh7 cells; Huh7 miR-122 Renilla luciferase sensor, 48 h; neutral wells = 0, positive control = 100; activation (reporter increase), % at 12.5 µM; actives 0.3% (n = 340,000);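 active means mean replicate activation score at least 90 and every replicate individually at or above 90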;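 further: higher luciferase means less miR-122 activity so hits act as miR-122 inhibitors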
Of the large screens only hits and unclear results are named; the others gave an inactive call; ! = not active in a repeat; [ ] = dose if it differs, or a comment. The list is not random: actives were taken first. Their share in the collection is about 3.1%.

Cc1cc(C(=O)NC(C)CCC(C)C)c2ccccc2n1 (configuration not stated)	INS-1E GSIS act 56 (no result: Statin myotox sup, miR-122 sensor)
C[C@@H]1CN([C@H](C)CO)C(=O)c2cc(NC(=O)Nc3ccc(C(F)(F)F)cc3)ccc2O[C@@H](C)CCCCO[C@H]1CN(C)C(=O)NC1CCCCC1	PAX8 inh HTS 96 (no result: Statin myotox sup)
Cc1nn(C(=O)c2cccc([N+](=O)[O-])c2)c(C)c1Cl	INS-1E GSIS act 63
Cc1cc(C)cc(OCCCN2CCC(C(O)(c3ccccc3)c3ccccc3)CC2)c1	INS-1E GSIS act 182 (no result: Statin myotox sup, miR-122 sensor)
Fc1ccc(CSc2nnc(CN3CCOCC3)n2-c2ccccc2)c(Cl)c1	Statin myotox sup 103 (no result: EWS-Fli block, HIV Env fusion, PAX8 inh HTS, INS-1E GSIS act)
COc1ccccc1NC(=O)N1CCN(c2cccc(C(F)(F)F)c2)CC1	Statin myotox sup 123.3 (no result: EWS-Fli block, PAX8 inh HTS)
O=C1CCCc2[nH]c3cccc(/C(=C/c4ccccc4)c4ccccc4)c3c21	HIV Env fusion 70
C[C@@H]1CCCCO[C@H](CN(C)C(=O)Nc2ccc(C(F)(F)F)cc2)[C@@H](C)CN([C@H](C)CO)C(=O)c2cc(NS(=O)(=O)c3ccc(Cl)cc3)ccc2O1	none (no result: Statin myotox sup)
COc1ccccc1NC(=O)N(C)C[C@@H]1OCc2ccccc2-c2ccccc2C(=O)N([C@H](C)CO)C[C@@H]1C	none (no result: miR-122 sensor)
COc1cc2c(cc1NC(=O)COC(=O)C(CCSC)NC(=O)c1ccccc1Cl)oc1ccccc12 (configuration not stated)	PAX8 inh HTS 62.2 (no result: Statin myotox sup, HIV Env fusion, miR-122 sensor)
CC(C)C(NC(=O)CSCc1ccc([N+](=O)[O-])cc1)C(C)C	EWS-Fli block 78 (no result: Statin myotox sup, miR-122 sensor)
CC(C)(C)n1nnnc1C(c1cccnc1)N(Cc1ccccc1)Cc1cccs1 (configuration not stated)	HIV Env fusion 57 (no result: EWS-Fli block, INS-1E GSIS act)
C[C@H](CO)N1C[C@H](C)[C@H](CN(C)C(=O)Nc2ccc3c(c2)OCO3)Oc2ncc(C#Cc3ccc(F)cc3)cc2C1=O	Statin myotox sup 74.1
C[C@H]1CN([C@@H](C)CO)C(=O)Cc2cc(NC(=O)C3CCCCC3)ccc2O[C@H]1CN(C)Cc1ccc(-c2ccccc2)cc1	none
Cc1c(C(=O)O)sc2nc(-c3cccs3)cc(C(F)(F)F)c12	none
COc1cccc(C(NC(C)=O)c2ccc3cccnc3c2O)c1 (configuration not stated)	PAX8 inh HTS 69
O=C(Nc1cc(F)ccc1F)N1CC(=O)N2[C@H](CO)[C@H](c3ccc(C#CC4CCCC4)cc3)[C@H]2C1	none (no result: Statin myotox sup, HIV Env fusion, miR-122 sensor)
COC(=O)c1c(C)[nH]c(C(=O)/C=C/c2cccc(Cl)c2)c1C	none (no result: Statin myotox sup, EWS-Fli block, HIV Env fusion, PAX8 inh HTS, miR-122 sensor)
C[C@H]1CN([C@@H](C)CO)C(=O)c2cc(NS(=O)(=O)c3cccs3)ccc2O[C@H]1CN(C)Cc1ccc(C(=O)Nc2ccccc2N)cc1	none (no result: Statin myotox sup, HIV Env fusion, miR-122 sensor)
CC1=CN2C(=N)/C(=C/c3ccco3)C(=O)N=C2S1	none (no result: Statin myotox sup, miR-122 sensor)
CCCC#Cc1cnc2c(c1)C(=O)N([C@H](C)CO)C[C@H](C)[C@@H](CN(C)Cc1ccc3c(c1)OCO3)O2	none (no result: PAX8 inh HTS)
C[C@@H]1CN([C@@H](C)CO)C(=O)Cc2cc(NC(=O)Nc3ccc4c(c3)OCO4)ccc2O[C@H]1CN(C)S(C)(=O)=O	none (no result: Statin myotox sup, EWS-Fli block, HIV Env fusion, miR-122 sensor)
CC1(C)C(=O)Nc2ccccc2N1C(=O)COC(=O)c1cc(Cl)cc(Cl)c1	none (no result: HIV Env fusion)
CNC[C@@H]1Oc2c(NS(=O)(=O)c3ccc(C)cc3)cccc2C(=O)N([C@H](C)CO)C[C@@H]1C	none (no result: HIV Env fusion)
C[C@H](CO)N1C[C@H](C)[C@@H](CN(C)Cc2ccc(Oc3ccccc3)cc2)Oc2ccc(NC(=O)Cn3cnnn3)cc2CC1=O	Statin myotox sup inconclusive
C[C@@H]1CN([C@H](C)CO)C(=O)c2cc(NC(=O)Cn3cnnn3)ccc2O[C@H]1CN(C)S(C)(=O)=O	none (no result: Statin myotox sup, PAX8 inh HTS)
COc1ccc(-c2ccc(C3[C@@H]4CN(Cc5cc(OC)cc(OC)c5)C[C@H]3N4)cc2)cc1 (some centres not stated)	PAX8 inh HTS 86! (no result: Statin myotox sup, HIV Env fusion, miR-122 sensor)
CCCn1nc(C(=O)NC2CCCC2)c2ccccc2c1=O	INS-1E GSIS act 58 (no result: HIV Env fusion)
CO[C@@H]1CN(C)C(=O)c2ccc(NS(=O)(=O)c3ccccc3)cc2OC[C@H](C)N(Cc2ccccn2)C[C@@H]1C	none (no result: HIV Env fusion, miR-122 sensor)
Cc1ccc(-c2ccc3c(c2)O[C@H](CN(C)C(=O)C2CC2)[C@H](C)CN([C@H](C)CO)S3(=O)=O)cc1	none (no result: PAX8 inh HTS)
C[C@@H]1CN([C@@H](C)CO)C(=O)c2cccc(NC(=O)c3ccncc3)c2O[C@H]1CN(C)C(=O)Nc1ccc(C(F)(F)F)cc1	none
CC1(CCc2ccccc2)NC(=O)N(CC(=O)N2CCc3ccccc32)C1=O (configuration not stated)	none
CCCc1cc(Nc2c(C)n(C)n(-c3ccccc3)c2=O)n2c(nc3ccccc32)c1C#N	Statin myotox sup 104 (no result: EWS-Fli block, INS-1E GSIS act)
C[C@@H]1CCCCO[C@@H](CN(C)C(=O)c2ccncc2)[C@H](C)CN([C@H](C)CO)C(=O)c2cc(NC(=O)c3ccccc3)ccc2O1	none (no result: Statin myotox sup, EWS-Fli block)
COc1ccc(S(=O)(=O)Nc2ccc3c(c2)C(=O)N([C@H](C)CO)C[C@@H](C)[C@H](CN(C)S(=O)(=O)c2ccc(C)cc2)OCCCC[C@@H](C)O3)cc1	PAX8 inh HTS 67 (no result: Statin myotox sup)
COc1ccc(Cl)cc1C(=O)Nc1nc2ccccc2[nH]1	EWS-Fli block 72
COc1ccc(S(=O)(=O)N2c3cc(C)ccc3OCC2C(C)(C)C)cc1 (configuration not stated)	miR-122 sensor 151.4 (no result: EWS-Fli block)
C[C@@H]1CN([C@@H](C)CO)C(=O)c2cc(NS(=O)(=O)c3ccc(F)cc3)ccc2O[C@@H](C)CCCCO[C@H]1CN(C)C(=O)c1ccccc1	none (no result: Statin myotox sup)
Cc1ccc2nc(-c3ccco3)c(Nc3ccccc3)n2c1	none (no result: Statin myotox sup, EWS-Fli block, HIV Env fusion, PAX8 inh HTS, miR-122 sensor)
c1ccc2c(c1)CCN(c1nc3cc4c(cc3s1)OCCO4)C2	PAX8 inh HTS 82 (no result: EWS-Fli block)
C[C@@H]1CN([C@H](C)CO)C(=O)Cc2cc(NS(=O)(=O)c3cn(C)cn3)ccc2O[C@@H]1CN(C)Cc1ccncc1	none (no result: HIV Env fusion)
C[C@H](CO)N1C[C@H](C)[C@H](CN(C)Cc2ccccc2)OCCCC[C@H](C)Oc2ccc(NC(=O)CCCN(C)C)cc2C1=O	none
Cc1ccccc1/C=N/n1c(-c2ccccn2)n[nH]c1=S	none (no result: INS-1E GSIS act)
C[C@@H]1CN([C@@H](C)CO)C(=O)c2ccccc2-c2ccccc2CO[C@H]1CN(C)C(=O)Nc1cccc(F)c1	none (no result: Statin myotox sup, HIV Env fusion, PAX8 inh HTS, miR-122 sensor)
CSc1nc(O)c(/C=C2\C=Nc3ccccc32)[nH]1	none (no result: Statin myotox sup, EWS-Fli block, miR-122 sensor)
CCN1C(=O)[C@H]2[C@@H](c3ccc(C(F)(F)F)cc3)N[C@]3(CCCN(Cc4ccccc4)C3=O)[C@H]2C1=O	HIV Env fusion 78 (no result: INS-1E GSIS act)
CCOC(=O)c1ccc(NC(=S)Nc2cccc(N)n2)cc1	none (no result: Statin myotox sup)
C[C@@H]1CCCCO[C@H](CN(C)Cc2ccc3c(c2)OCO3)[C@H](C)CN([C@H](C)CO)C(=O)c2cc(NS(C)(=O)=O)ccc2O1	none
O=C(Nc1nc2ccccc2[nH]1)c1ccccc1F	HIV Env fusion 75 (no result: Statin myotox sup, EWS-Fli block, PAX8 inh HTS)
N#Cc1ccc(CN2CCN(C(=O)CNC(=O)Cc3cccc4ccccc34)CC2)cc1	HIV Env fusion 71
CCOC(=O)N1CCC(n2c(SCC(=O)N3CCC(C)CC3)nc3ccccc3c2=O)CC1	HIV Env fusion 54 (no result: Statin myotox sup, EWS-Fli block, INS-1E GSIS act)
Cc1ccc(S(=O)(=O)N2C[C@@H]3CCCC[C@@H]3[C@@H](C)[C@H]2c2cn(Cc3ccccc3)c3ccccc23)cc1	HIV Env fusion 63 (no result: INS-1E GSIS act, miR-122 sensor)
Cc1ccc(O)c(CNc2cccc(C)n2)c1	none (no result: INS-1E GSIS act)
COC(=O)c1sccc1NC(=O)COc1ccc(Cl)cc1Cl	INS-1E GSIS act 61.3 (no result: Statin myotox sup, EWS-Fli block, miR-122 sensor)
C[C@H](CO)N1C[C@H](C)[C@H](CN(C)S(=O)(=O)c2cn(C)cn2)Oc2ncc(-c3ccc(F)cc3)cc2C1=O	none (no result: Statin myotox sup, HIV Env fusion, PAX8 inh HTS, miR-122 sensor)
CO[C@H]1CN(C)C(=O)c2ccc(NC(C)=O)cc2OC[C@H](C)N(CCc2ccccc2)C[C@@H]1C	none (no result: Statin myotox sup, HIV Env fusion, PAX8 inh HTS, miR-122 sensor)

Screening results (PubChem)
